Test results taken from PubChem BioAssay AID485350 (ICCB-Longwood Screening Facility, Harvard Medical School, 2010).
The campaign covered roughly 84,000 compounds. About 95 (0.1%) were called active. Rule as the data show it: active = inhibition above about 25% (passing the limit was not always enough); inactive = the rest. Only a selection was taken, and actives are over-represented in it overall.

Tested on: BasE (2,3-dihydroxybenzoate-AMP ligase), Acinetobacter baumannii ATCC 17978
Assay: inhibitors of A. baumannii BasE – biochemical, Acinetobacter baumannii ATCC 17978, fluorescence polarization, primary screen (AID 485350);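 also: 0% = negative plate control signal and 100% = positive plate control signal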
Settings: purified BasE, fluorescence polarization binding displacement; hits give high values; concentration not given here

inhibition, inactive:
COCCc1cc(C(F)(F)F)c2c(=O)n(C)c(=O)n(C)c2n1 -0.29%, CCOC(=O)/C=C1\SCC(=O)N1Cc1cc(Cl)cc2c1OCOC2 -0.76%, COc1ccc(CNC(=O)c2cc3c(C)nccc3[nH]c2=O)cc1 0.94%, O=C(CSc1nnc(Cc2csc(Nc3cccc(Cl)c3)n2)o1)c1ccc2c(c1)OCCO2 -0.63%, CCN(CC(=O)NCc1cccs1)C(=O)c1ccc2c(c1)SC1=NS(=O)(=O)CCN12 0.92%, CCn1c2ccccc2c2nnc(SCC(=O)NCCc3ccc(OC)c(OC)c3)nc21 -1.45%, COc1cc2c(cc1OC)C(C)N(Cc1sc3ccccc3c1C)CC2 (configuration not stated) -2.07%, C=CCn1cc(/C=C(\C#N)C(=O)NC2CCCCC2)c2ccccc21 2.71%, Cn1c(N)c(C(=O)NCc2ccccc2)c2nc3ccccc3nc21 -1.54%, O=C(c1cc(-c2cccs2)on1)N1CCCC1 -0.81%, O=S(=O)(NCCC1=CCCCC1)c1ccc(Cl)cc1 -0.06%, NC(=O)C[n+]1cccc(C(N)=O)c1 -2.44%, O=C(O)Cc1ccc(C(F)(F)F)cc1 -1.44%, N#CSc1ccc(N2CCCCC2)cc1 1.12%, O=C(NCC(c1ccco1)N1CCCCC1)c1ccc(S(=O)(=O)N2CCCC2)cc1 (configuration not stated) 1.67%, Cc1ccc(Cl)cc1NC(=O)CSc1nc2c(oc3ccccc32)c(=O)n1C1CCCC1 0.55%, O=C(NCc1ccc(-c2nc3ccccc3o2)cc1)c1ccccc1Br -0.19%, N#Cc1ccc(Cn2cc(Br)ccc2=O)cc1 0.99%, Cc1cc(C(=O)N/N=C/c2ccc(O)cc2)c2ccccc2n1 -0.11%, O=C1CN(C(=O)CSC2=Nc3ccccc3CS2)c2ccccc2N1 -1.75%, Cc1ccc(CN2CCC(CNC(=O)Cn3c(=O)oc4ccccc43)CC2)cc1 3.44%, CCOC(=O)c1cc(-c2ccc(S(=O)(=O)N(C)Cc3cnn(-c4ccccc4)c3)s2)on1 -0.03%, CCOC(=O)c1nn(-c2ccccc2)c(=O)cc1OCC 0.32%, c1snnc1C12CC3CC(CC(C3)C1)C2 -2.21%, COc1ccc(O)c(C(=O)c2cnn(C(=O)c3ccc4c(=O)n5c(nc4c3)CCC5)c2)c1 -0.87%, C=CCC(CC=C)(C(N)=O)c1ccccc1 2.87%, Cc1[nH]c2ccccc2c1C1=CCN(S(=O)(=O)c2cccc3nsnc23)CC1 -2.27%, O=C(CC1SC(=Nc2ccccc2)NC1=O)NC1CC1 (configuration not stated) 0.62%, CC1(C)CC(=O)C=C(N2CCN(c3ccccc3F)CC2)C1 0.11%, CC(C)C(NC(=O)C1CCCCC1)C(=O)O (configuration not stated) 3.11%, O=C1N(CNc2ccccc2)CCN1CNc1ccccc1 1.83%, N#Cc1cccc(OC(=O)c2ccccc2)c1 1.16%, CCOc1ccnc2sc(C(=O)c3cccnc3)c(N)c12 1.88%, Oc1ccc(N=Cc2cn(-c3ccccc3)nc2-c2ccco2)cc1 -0.83%, Clc1ccc(/C=N/NCc2cn3ccsc3n2)cc1 0.12%, Cc1cc(C)n2nc(SCc3nc4ccc(Cl)cc4n3CCO)nc2n1 -0.85%, CCOC(=O)CC1=CSC(NC)N1c1c(C)cc(C)cc1C (configuration not stated) 0.61%, O=C1CSC(=Nc2ccccc2)N1S(=O)(=O)c1ccccc1 0.27%, CC(Oc1coc(CN2CCN(Cc3ccccc3)CC2)cc1=O)c1ccccc1 (configuration not stated) -0.18%, Cc1ccc(C2=NN(C(=O)CSc3nc(N)cc(N)n3)C(c3ccco3)C2)cc1 (configuration not stated) 2.13%, O=C(OCC(=O)N1CCCc2ccccc21)c1cc2ccccc2oc1=O -0.7%, CS(=O)c1nc(-c2cccs2)cc(-c2ccccc2)c1C#N (configuration not stated) -2.06%, C/C(N)=C(/C#N)C(=O)CSc1n[nH]c(C(C)C)n1 1.38%, O=C(C1=Cc2sc3c(c2CS1)CCCC3)N1CCCC1 0.06%, O=C(c1ccc(S(=O)(=O)N2CCOCC2)cc1)N1CCn2c1nc1ccccc12 -1.29%, CC(=O)Nc1cccc(C(=O)OCC(=O)N2CCN(c3ccccc3)CC2)c1 0.21%, Cc1cc(Oc2ccc3c(c2)OCO3)nc2ccccc12 6.24%, CCCCn1c(SCc2nnc(-c3cccs3)o2)nc2cc(S(N)(=O)=O)ccc21 -3.81%, COc1ccc(Cl)cc1NC(=O)CN1C(=O)CSC(C)C1=O (configuration not stated) 0.33%, COc1cc(OC)c(C2Nc3c(C)cc(C)cc3-c3cc(C)nn32)cc1OC (configuration not stated) 0.21%, Cc1cccc(C(CC(=O)NCc2cccs2)n2cccc2)c1 (configuration not stated) 1.33%, CC(c1ccccc1)N(C)CN1C(=O)c2ccccc2C1=O (configuration not stated) -0.8%, CN(C)S(=O)(=O)c1ccc(C(=O)Nc2ccccc2C(=O)NCc2ccc3c(c2)OCO3)cc1 -2.15%, O=C(c1ccc2c(c1)C(=O)N(Cc1ccncc1)C2=O)N1CCN(S(=O)(=O)c2ccc(OC(F)(F)F)cc2)CC1 0.9%, O=C(Oc1ccc2c3c(c(=O)oc2c1)CCC3)C1CCCCC1 2.18%, CO/N=C(/C(=O)N[C@@H]1C(=O)N2C(C(=O)[O-])=C(C[N+]3(C)CCCC3)CS[C@H]12)c1csc(N)n1 -0.27%, COC(=O)c1cccc(NS(=O)(=O)c2cccs2)c1 0.35%, CCOC(=O)c1c(C)[nH]c(C(=O)CN2C(=O)NC(CC)(c3ccc(F)cc3)C2=O)c1C (configuration not stated) -1.75%, CCc1ccc(CCC(=O)O)cc1 1.07%, CCn1c(N2CCN(S(C)(=O)=O)CC2)nc2ccccc21 -0.64%, O=C(O)Cc1cc(=O)n(C2CCS(=O)(=O)C2)[nH]1 (configuration not stated) -0.2%, CCCN(CCC)Cc1ccc(CNc2nc(-c3ccc(OC)cc3)no2)o1 -0.49%, NNC(=O)c1ccc(COc2ccccc2)o1 -1.29%, Cc1c(CCC(C)C)c(NCCN2CCOCC2)n2c(nc3ccccc32)c1C#N 2.4%, CCOC(=O)c1sc(=NC(C)=O)n(C)c1C -1.69%, CCOC(=O)c1c(C)oc2ncnc(N(C)Cc3ccccc3)c12 1.14%, O=S(=O)(NCc1ccc2c(c1)OCO2)c1cccc2nsnc12 0.67%, COC(=O)c1ccc(/C=N/O)cc1 1.3%, O=C(CCNC(=O)NC12CC3CC(CC(C3)C1)C2)Nc1ccc(-n2cnnn2)cc1 2.05%, CC1CN(C(=O)CSc2nc3scc(-c4ccccc4)c3c(=O)n2N)CC(C)O1 (configuration not stated) 1.03%, COC(=O)C(NC(=O)c1ccc(Cl)cc1)C(F)(F)F (configuration not stated) 7.11%, O=C(Nc1ccccc1)Nc1ccc(Cl)c(Cl)c1 2.62%, CN(C)CCN=c1cc(-c2ccccc2)oc2ccc(Cl)cc12 -2.16%, CCN(Cc1ccc2c(c1)OCCO2)C(=O)c1ccc(-n2cccn2)cc1 -0.56%, COc1ccc(CNn2cnnc2SCc2ccc(F)cc2)cc1OC -1.54%, Cc1nc2c(cnn2C(C)C)c(C)c1CCC(=O)OC(C)C(=O)Nc1ccc(C(N)=O)cc1 (configuration not stated) -3.6%, O=C(Cn1c(=O)oc2ccccc21)NCc1ccccc1 -2.65%, Cc1cc(N2CCN(C)CC2)nc2ccc(NC(=O)NC3CCCC3)cc12 -2.82%, CCNC(=O)c1ccc(OCc2c(C)noc2C)c(OC)c1 -0.55%, CCSc1nnc(CNc2ccc(F)cc2)n1-c1ccc(C)cc1 1.16%, Cc1cc(/C=N/N2C(=O)c3ccccc3C2=O)cc(C)c1O 0.22%, C=CCN(CC=C)C(=O)CSc1nnc2c3ccccc3n(C)c2n1 4.82%, c1ccc(-n2nnnc2Sc2nnc3n2CCCCC3)cc1 -0.02%, C/C(=N\NC(=O)NC1CCCCC1)c1ccc(OC(F)F)cc1OC(F)F 1.32%, O=C(CCC1CC(=O)OC1c1ccccc1)Nc1nccs1 (configuration not stated) 0.54%, OCC1OC(Oc2ccc3cc(Br)ccc3c2)C(O)C(O)C1O (configuration not stated) -1.6%, CC(=O)NCCC(=O)Nc1nccs1 -1.55%, O=C1Cc2ccccc2C(=O)N1Cc1ccccn1 4.89%, C=CCn1c(COc2ccccc2F)nnc1SC(C)C(=O)NC(N)=O (configuration not stated) 0.29%, COCC(C)NC(=O)Nc1c[nH]c2ccccc12 (configuration not stated) -1.24%, COC(=O)Cc1c(C)n[nH]c1C 1.01%, O=C(CSc1cccc[n+]1[O-])c1cc2c3c(c1)CC(=O)N3CCC2 1.79%, COC(=O)C1=CN(C(C)C)C=C(C(=O)OC)C1c1cccs1 -11.7%, C/C(=N/NC(=O)CCc1ccccc1)C1CC1 2.92%, Cc1noc(/C=C/N2CCOCC2)c1S(=O)(=O)N(C)CCc1ccc(Cl)cc1 3.54%, O=C(O)c1cccnc1SCc1cc(=O)n2cc(Br)ccc2n1 1.25%, O=C(NCCSc1ncc(-c2ccccc2)[nH]1)c1ccco1 -0.84%
